{
  "source": "PubChem BioAssay (EPA / NIEHS)",
  "note": "Activity calls are given as the source filed them. How the source made its calls: active means hit-call score of the fitted dose curve at least 0.9, where 1 is the maximum; inactive means score below 0.9.",
  "data": [
    {"read-out": "Forkhead box O3 (FOXO3), FOXO3 (gene 2309)", "test": "LTEA_HepaRG_FOXO3: Life Technologies and Expression Analysis (LTEA) Assay for Forkhead box O3 (FOXO3) using HepaRG (AID 2283459)", "details": "mRNA level, 48 h; actives raise or lower the signal", "in_short": "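Gene-expression endpoint: FOXO3 transcript level by qRT-PCR in HepaRG cultures treated 48 h with chemicals up to 100 uM (half-log, 0.5% DMSO vehicle).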", "values": [
      {"compound": "CC1=C2C[C@H]3[C@@H](CC=C4C[C@@H](O)CC[C@@]43C)[C@@H]2CC[C@]12O[C@@H]1C[C@H](C)CN[C@H]1[C@H]2C", "outcome": "inactive"},
      {"compound": "CC#Cc1cc(C)nc(Nc2ccccc2)n1", "AC50": "7.38 µM (active)"},
      {"compound": "CCC(C)(c1ccc(O)cc1)c1ccc(O)cc1", "outcome": "inactive"},
      {"compound": "Cc1ccccc1CO[C@@H]1C[C@@]2(C(C)C)CC[C@]1(C)O2", "outcome": "inactive"},
      {"compound": "CCC(=O)O[C@H]1CC[C@H]2[C@@H]3CCC4=CC(=O)CC[C@]4(C)[C@H]3CC[C@]12C", "outcome": "inactive"},
      {"compound": "CCCCCCCCCc1ccc(O)cc1", "outcome": "inactive"},
      {"compound": "ClC(Cl)=C(c1ccc(Cl)cc1)c1ccc(Cl)cc1", "outcome": "inactive"},
      {"compound": "O=S(=O)(O)C(F)(F)C(F)(F)C(F)(F)C(F)(F)C(F)(F)C(F)(F)F", "outcome": "inactive"},
      {"compound": "Cc1cc(O)ccc1Cl", "outcome": "inactive"},
      {"compound": "O=C(O)C(F)(F)C(F)(F)C(F)(F)C(F)(F)C(F)(F)C(F)(F)C(F)(F)C(F)(F)F", "AC50": "50 µM (active)"},
      {"compound": "COS(=O)(=O)OC", "outcome": "inactive"},
      {"compound": "N#Cc1ccc(N(CC(N)=O)CC(F)(F)F)cc1C(F)(F)F", "outcome": "inactive"},
      {"compound": "CCC(C)(CC)c1cc(NC(=O)c2c(OC)cccc2OC)on1", "outcome": "inactive"},
      {"compound": "O=C(N[C@H]1CN2CCC1CC2)c1cc2ccoc2cn1", "outcome": "inactive"},
      {"compound": "C1CC2OC2CC1C1CO1", "note": "(stereo unspecified)", "outcome": "inactive"},
      {"compound": "O=S(=O)(O)C(F)(F)C(F)(F)C(F)(F)C(F)(F)F", "outcome": "inactive"},
      {"compound": "O=NN(c1ccccc1)c1ccccc1", "outcome": "inactive"},
      {"compound": "NS(=O)(=O)C(F)(F)C(F)(F)C(F)(F)C(F)(F)C(F)(F)C(F)(F)C(F)(F)C(F)(F)F", "AC50": "6.91 µM (active)"},
      {"compound": "CC(c1ccc(O)cc1)(c1ccc(O)cc1)c1ccc(O)cc1", "AC50": "70.9 µM (active)"},
      {"compound": "C=CC(N)=O", "outcome": "inactive"},
      {"compound": "Cc1cc2c3c(c1)C(c1ccccc1)=N[C@@H](NC(=O)c1ccncc1)C(=O)N3CC2", "AC50": "50 µM (active)"},
      {"compound": "CN(C)CCO", "outcome": "inactive"},
      {"compound": "Nn1cnnc1", "outcome": "inactive"},
      {"compound": "Cc1cc(-c2ccc(N)c(C)c2)ccc1N", "AC50": "18 µM (active)"},
      {"compound": "O=C(NC(=O)c1c(F)cccc1F)Nc1cc(Cl)c(OC(F)(F)C(F)F)c(Cl)c1", "outcome": "inactive"},
      {"compound": "CN(C)c1nc(=O)n(C2CCCCC2)c(=O)n1C", "outcome": "inactive"},
      {"compound": "O=C(O)C(F)(F)C(F)(F)C(F)(F)C(F)(F)C(F)(F)C(F)(F)C(F)(F)C(F)(F)C(F)(F)F", "outcome": "inactive"},
      {"compound": "c1cc2ccc3cccc4ccc(c1)c2c34", "outcome": "inactive"},
      {"compound": "C=CC(=O)NCNC(=O)C=C", "outcome": "inactive"},
      {"compound": "Clc1ccc(C(Cl)(Cl)Cl)cc1", "outcome": "inactive"},
      {"compound": "O=C(NC(=O)c1cc(F)c(F)cc1Cl)Nc1cc(F)ccc1N1CCC(C(=O)O)CC1", "outcome": "inactive"}
    ]}
  ]
}
